In the library only some 5.8% were active in any assay of this set; here they are far more common.
VP16 counter: Gal4-VP16 reporter inhibition counter-screen | Drosophila S2 Gal4-VP16 UAS-luciferase, luminescence, 20 h | Potency, µM (series often up to 53.6 µM), most hits filed as inhibitors | 310,000 tested, 3.5% active | AID 2546;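 further: Gal4-VP16 expression switched on by copper sulfate through the metallothionein promoter; nearly all actives have a fitted effect of over 50% in size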
uPA generation: blocks generation of uPA at the cell surface | cell surface uPA generation assay, qHTS | Potency, µM (highest dose often 38.3 µM), most hits filed as inhibitors | AID 540303 | 330,000 tested, 0.31% active; active means well fitted inhibition curve with a large enough effect; inconclusive means small, poorly fitted or top-dose-only effect; inactive means no such curve, though single readings can be large or run the other way; tested in mouse RAW 264.7 cells; further: nearly all actives have a fitted effect of over 55% in size
TRPV1 potentiator: potentiators of human vanilloid receptor 1 (TRPV1) | TRPV1-expressing cells, Fluo-8 calcium influx, capsaicin EC20 potentiation | potentiation, % at 8.33 µM | 320,000 tested, 0.02% active | AID 540277; in the data active means potentiation above about 80%; inconclusive means between about 30% and that limit
Target sequence (Q8NER1 whole entry, looked up): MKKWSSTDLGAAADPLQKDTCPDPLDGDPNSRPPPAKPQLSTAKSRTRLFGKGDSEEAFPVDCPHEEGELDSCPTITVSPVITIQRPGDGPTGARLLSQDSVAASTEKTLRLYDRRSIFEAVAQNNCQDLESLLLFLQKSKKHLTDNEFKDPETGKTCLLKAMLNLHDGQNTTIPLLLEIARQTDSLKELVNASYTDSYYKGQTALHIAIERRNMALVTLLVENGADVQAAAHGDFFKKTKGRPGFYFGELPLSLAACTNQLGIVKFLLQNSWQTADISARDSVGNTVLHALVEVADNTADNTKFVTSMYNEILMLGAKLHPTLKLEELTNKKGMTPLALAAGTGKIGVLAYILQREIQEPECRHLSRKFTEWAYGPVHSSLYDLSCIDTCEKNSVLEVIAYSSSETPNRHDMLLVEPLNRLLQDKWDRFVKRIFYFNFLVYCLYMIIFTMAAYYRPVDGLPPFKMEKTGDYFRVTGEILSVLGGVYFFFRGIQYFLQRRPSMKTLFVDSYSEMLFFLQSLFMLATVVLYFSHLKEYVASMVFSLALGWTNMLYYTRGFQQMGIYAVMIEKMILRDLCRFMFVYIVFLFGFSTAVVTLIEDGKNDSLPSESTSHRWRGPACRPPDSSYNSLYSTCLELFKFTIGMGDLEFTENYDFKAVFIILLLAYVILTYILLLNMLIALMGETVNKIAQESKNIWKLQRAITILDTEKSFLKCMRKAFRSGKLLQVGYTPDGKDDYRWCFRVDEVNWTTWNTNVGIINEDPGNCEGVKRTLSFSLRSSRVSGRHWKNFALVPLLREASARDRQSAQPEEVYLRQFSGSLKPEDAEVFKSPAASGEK
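Cells expressing TRPV1 were dye-loaded with Fluo-8 and read kinetically: 10 s baseline, 3 min after compound (agonist portion), then 2 min after EC20 capsaicin (allosteric enhancer portion). Calcium-bound dye fluorescence at 480/520 nm.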
RORg inh: inhibitors of mouse ROR gamma transcriptional activity. Drosophila S2 Gal4-RORgamma UAS-luciferase reporter, 20 h. Potency, µM (titrated, usually from 53.6 µM), actives largely listed as inhibitors. AID 2551. P51450. 310,000 tested, 5.4% active; further: nearly all actives have a fitted effect of over 60% in size
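Luminescence from a UAS-regulated Photinus luciferase reporter in stably transfected Drosophila Schneider cells is measured; decreased signal marks ROR gamma inhibition. Fusion expression is induced by 700 uM copper sulfate for 20 hr.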
TRPV1 agonist: human TRPV1 agonism. Q8NER1. TRPV1-expressing cells, Fluo-8 calcium influx, agonist mode. activation, % at 8.33 µM. 320,000 tested, 0.19% active; in the data active means activation above about 80%; inconclusive means between about 30% and that limit
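TRPV1-expressing cells were cultured overnight at 35.5C and loaded with Fluo-8 calcium dye for 40 to 90 min at room temperature. After a 10 s baseline, compound was added and calcium influx was read kinetically for 3 min (ex 480/em 520 nm).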
Large screens that a line does not name were inactive. Unless noted, the call rests on the fitted dose curve; in most records, active means well fitted curve in the direction sought with a large enough effect; inconclusive means small, poorly fitted or top-dose-only effect, or another doubt; inactive means no such curve, though single readings can be large; an effect the other way counts as inactive or inconclusive.

S=C(Nc1ccc(Cl)cc1)NC1CCCCC1	VP16 counter 15.8µM, RORg inh 3.55µM (no result: TRPV1 potentiator, TRPV1 agonist)
Cc1c(Cl)cccc1NC(=S)NC1CCCC1	VP16 counter 5.6µM, RORg inh 4.5µM, TRPV1 agonist inconclusive
COc1ccc(/C=C/C(=O)Nc2cccc(S(=O)(=O)NC3=NCCCCC3)c2)cc1OC	none (no result: VP16 counter, RORg inh)
CN1C(=O)/C(=C/c2ccc(OCc3cccc(F)c3)cc2)NC1=S	VP16 counter inconclusive, RORg inh 7.1µM
O=C(CCC(=O)N/N=C/c1ccco1)N/N=C/c1ccco1	none
CC(C)COc1cccc(C(=O)NC(=S)Nc2cccc(NC(=O)c3ccccc3Cl)c2)c1	VP16 counter 5.6µM, RORg inh 6.3µM
CCCCCCCCCCOC(=O)Cn1c(COc2ccc(OC)cc2)[n+](C)c2ccccc21	VP16 counter 6.3µM, RORg inh inconclusive
CC(C)C/C(O)=C/c1nc2cc(Cl)ccc2oc1=O	uPA generation 1.4µM
Cc1ccc(NC(=O)Nc2ccc(F)c(Cl)c2)cc1	none
O=C(Cn1cnc2ccccc2c1=O)NCCC(=O)Nc1ccc2c(c1)OCO2	none
COC(=O)[C@H](COC(C)(C)C)NC(=O)O[C@@H]1C(=O)c2cc(OC)ccc2O[C@H]1c1ccc(OC)c(Br)c1	none (no result: uPA generation, TRPV1 potentiator, TRPV1 agonist)
O=C(Nc1nnc(CCc2ccccc2)s1)c1ccc(F)cc1	none
Cc1ccc(/C=N/Nc2nc3ccccc3[nH]2)s1	VP16 counter 5µM, uPA generation inconclusive, RORg inh 4.5µM
CNC(=O)c1[nH]cnc1C(=O)N[C@@H](CCCCNC(=O)OC(C)(C)C)C(=O)OC(C)(C)C	none
Cc1ccc(CNC(=O)COc2cccc3c2OC(C)(C)C3)cc1	none (no result: VP16 counter, RORg inh)
CN(/N=C\c1ccc(O)c(O)c1)c1nc(-c2ccccc2)cc(-c2ccccc2)n1	VP16 counter 3.16µM, RORg inh 2.51µM
CCOC(=O)c1cn(CC)c2cc(Cl)c([N+](=O)[O-])cc2c1=O	none
CC(=O)N(NC(=O)c1ccc(C)cc1)C1CC(=O)N(c2ccccc2Cl)C1=O (stereo unspecified)	none
Cc1cccc(-c2cc3c(nn2)-c2ccccc2C3=O)c1	VP16 counter inconclusive
CCOC(=O)c1cnc(Nc2nc3ccccc3o2)nc1CSc1ncccn1	none (no result: VP16 counter, TRPV1 potentiator, RORg inh, TRPV1 agonist)
CCC(=O)c1ccc2c(c1)N(CCCN1CCN(CCO)CC1)c1ccccc1S2	RORg inh inconclusive (no result: uPA generation, TRPV1 potentiator, TRPV1 agonist)
CC(C)NC(=S)NNc1nc2ccccc2s1	VP16 counter 4µM, RORg inh 2.5µM
NC(=S)NN=C1c2ccccc2-c2cc(Br)ccc21	none (no result: VP16 counter, TRPV1 potentiator, RORg inh, TRPV1 agonist)
COC(=O)c1[nH]c2ccc(C)cc2c1NC(=O)CN1CCC(C)CC1	TRPV1 agonist inconclusive
Cc1ccc2oc(-c3ccc(NC(=O)CC(C)C)cc3)nc2c1	VP16 counter 1.1µM, RORg inh 0.28µM
CCCCCC(=O)N/N=C/c1ccccc1[N+](=O)[O-]	none
O=C(c1ccccc1)c1cc(-c2ccccc2)on1	VP16 counter 11µM, RORg inh inconclusive
COc1ccc(N(C)C(=O)c2oc(=O)c3ccccc3c2-c2ccccc2)c(OC)c1	none
Cc1ccc(/C=N/NC(=O)c2nnn(-c3nonc3N)c2CSc2ccc(Cl)cc2)o1	VP16 counter inconclusive, RORg inh inconclusive
O=C(COC(=O)CC(c1ccccc1)c1ccccc1)NCc1ccc(Cl)cc1	VP16 counter 20µM, TRPV1 agonist inconclusive
Cc1cccc(C)c1N=C1C(=O)Nc2ccccc21	VP16 counter 18µM, RORg inh inconclusive
CCn1c(O)c(N=NC2=NC(=O)CS2)c2ccccc21	VP16 counter inconclusive, RORg inh 10µM
